Bioassay records (PubChem)
The list is not random: actives were taken first. Their share in the collection is about 4%.
MITF TRPM1 inh – reduces MITF-dependent TRPM1 promoter luciferase signal; SK-MEL-5 TRPM1 promoter luciferase, 24 h; inhibition, % at 12.5 µM; 330,000 tested, 0.83% active;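 active = mean inhibition across replicates of 60% or more, whatever share of single replicates reaches that level; inconclusive = some that reach 60%, reason not given; inactive = mean inhibition across replicates below 60%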
Wnt bcat act – Wnt/beta-catenin pathway activation; Wnt/beta-catenin reporter cell assay, activator, plate reader; AID 743398; activation, % at 9.35 µM; 300,000 tested, 1.2% active; in the data active = activation above about 30%, passing the limit was not always enough; inconclusive = no clear call, values can overlap the other calls;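 also: 0% = neutral control wells and 100% = positive control wells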
esBAF inh – SWI/SNF esBAF complex inhibition | AID 602393 | mouse ES cells, Bmi1-luciferase knock-in reporter, 24 h; 100% = twice the neutral-well signal | 350,000 tested, 2% active | reporter increase, % at 12.5 µM; in the data active = activation above about 40%; inconclusive = no clear call, values can overlap the other calls;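 also: 0% = median of the plate's neutral control wells and 100% = double that signal; a rise in the Bmi1 reporter signal indicates esBAF inhibition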
PAX8 inh HTS – PAX8 transcriptional activity inhibition; RMG-I TPO-luciferase reporter, SteadyGlo, 24 h; inhibition, % at 12.6 µM; 360,000 tested, 1.2% active;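 active = mean replicate inhibition at least 60% with every replicate also reaching 60%; inconclusive = only one of the two criteria is met; inactive = mean below 60% and not all replicates reaching 60%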;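 also: luciferase light reporting Pax8 driven TPO promoter activity; plate controls were median of neutral control wells for no effect and mitoxantrone controls for full effect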
EWS-Fli inh – blocks EWS/Fli oncoprotein-driven transcription; A673 NR0B1-luciferase reporter, viability-normalised; inhibition, % at 12.6 µM; 350,000 tested, 0.67% active;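 active = mean inhibition of at least 50% after viability correction, with every replicate also passing that limit; inconclusive = mean reaches 50% but only one of two replicates passes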;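 also: firefly luciferase signal divided by Alamar Blue viability fluorescence both relative to DMSO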
MITF act – MITF TRPM1 promoter activation in melanoma cells; SK-MEL-5 TRPM1-promoter luciferase, 24 h; % of positive control, neutral wells = 0; activation, % at 12.5 µM; 300,000 tested, 0.75% active;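 active = mean activation of at least 80% with every replicate also reaching 80%; inconclusive = mean reaches 80% but some replicate falls short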;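 also: 0% = neutral control wells and 100% = parthenolide positive control wells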
Starred values were filed as active, the others as inactive; ? = inconclusive; nt = no result given; ! = not active in a repeat.

SMILES	MITF TRPM1 inh	Wnt bcat act	esBAF inh	PAX8 inh HTS	EWS-Fli inh	MITF act
O=[N+]([O-])c1ccc(/C=N/N=C/c2ccc([N+](=O)[O-])o2)o1	87*	-9	nt	47	?	-86
O=C(O)c1ccc2c(c1)C(=O)N(c1ccc(OCc3ccccc3)cc1)C2=O	8	0	-3	12	2	nt
C[C@@H]1CCCCO[C@@H](CN(C)S(=O)(=O)c2ccc(F)cc2)[C@@H](C)CN([C@@H](C)CO)C(=O)c2cc(NC(=O)Nc3ccc(C(F)(F)F)cc3)ccc2O1	nt	nt	10	36	-14	nt
C[C@H](CO)N1C[C@H](C)[C@H](CN(C)C(=O)NC2CCCCC2)Oc2cc(C#Cc3ccc(F)cc3)ccc2S1(=O)=O	nt	nt	5	91*	6	nt
COC(=O)c1cc(-c2c(C)nn(-c3ccccc3)c2C)n[nH]1	-26	nt	64*	nt	nt	29
Cc1c(CCC(=O)O)c(=O)oc2cc3oc4c(c3cc12)CCCC4	28	10	-60	-32	57*	-25
C[C@H]1CN([C@@H](C)CO)C(=O)c2cc(NC(=O)NC3CCCCC3)ccc2O[C@H]1CN(C)C	nt	nt	-2	-3	-1	nt
CCCC(=O)N(C)c1nnc(-c2ccc(OC)cc2)s1	-57	34*	36	-129	nt	57
CCC1(c2ccc(Cl)cc2)NC(=O)N(CC(=O)NC2CCCCCC2)C1=O (stereo unspecified)	-6	3	-2	14	7	8
c1ccc(CSCc2nc3ccccc3[nH]2)cc1	-110	nt	nt	-42	nt	111*
Cc1ccc(/C=C/C(=O)c2ccccc2O)cc1	-37	26	nt	-156	-91	37
COc1cccc(CN2CCCCN3[C@H](CO)[C@@H](c4ccc(C#Cc5cccnc5)cc4)[C@H]3C2)c1	nt	nt	-13	21	69*	nt
O=C(N[C@@H]1CC[C@@H](CCn2cc(-c3ccccn3)nn2)O[C@H]1CO)c1ccc(F)cc1	nt	nt	1	-12	-8	nt
COc1ccc(-n2c(C)cc(C(=O)CCl)c2C)cc1	95*	-1	3	1	61*	-94
O=C(C[C@H]1CC[C@H]2[C@@H](COC[C@@H](O)CN2Cc2ccc(Oc3ccccc3)cc2)O1)N1CCc2ccccc2C1	nt	nt	-1	105*	45	nt
C[C@H](CO)N1C[C@H](C)[C@@H](CN(C)Cc2ccc(Oc3ccccc3)cc2)Oc2c(NC(=O)Nc3ccccc3)cccc2C1=O	nt	nt	3	-21	4	nt
O=C(/C=C\Nc1ccc(Br)cc1)c1cccnc1	-37	38*	nt	-28	nt	37
CN(C)Cc1cn(CC[C@@H]2CC[C@@H](NC(=O)Nc3ccc4c(c3)OCO4)[C@H](CO)O2)nn1	nt	nt	4	-6	-4	nt
C[C@@H]1CCCCO[C@H](CN(C)C(=O)CCC(F)(F)F)[C@@H](C)CN([C@@H](C)CO)C(=O)c2cc(NC(=O)CCCCCC(=O)Nc3ccccc3N)ccc2O1	nt	nt	6	37	11	nt
CC(C)(C)c1csc(NC(=O)c2cccs2)n1	-46	nt	103*	nt	nt	51
O=C(Cc1ccc(Cl)cc1)NC1CCCCCC1	-25	3	54*	-63	-37	26
O=C(Cc1cccnc1)N1CC(=O)N2[C@H](C1)[C@@H](c1ccc(C#CC3CCCC3)cc1)[C@@H]2CO	nt	nt	nt	nt	-9	nt
COc1ccc(CCNC(=O)c2ccc3nc(N4CCCCC4)sc3c2)cc1OC	nt	-5	51*	-110	-39	nt
C[C@@H]1CCCCO[C@@H](CN(C)C(=O)Nc2cccc3ccccc23)[C@H](C)CN([C@H](C)CO)C(=O)c2cc(NS(=O)(=O)c3ccccc3)ccc2O1	nt	nt	4	80*	13	nt
COc1ccc2c(=O)c(N3C(=O)c4ccccc4C3=O)c(C)oc2c1	-5	-1	2	nt	-11	5
SMILES	MITF TRPM1 inh	Wnt bcat act	esBAF inh	PAX8 inh HTS	EWS-Fli inh	MITF act
C[C@H]1CN([C@@H](C)CO)C(=O)c2cc(NC(=O)CCN3CCOCC3)ccc2O[C@H]1CN(C)C	nt	nt	-1	-13	13	nt
COc1ccc2c(c1)oc(=O)c1c3ccccc3[nH]c21	-34	16	nt	-101	-128	40
Cc1cccc(CS(=O)(=O)c2ncc(Cl)c(C(=O)NCc3ccccc3)n2)c1	87*	-1	-8	4	nt	-85
COc1ccc(-c2csc3ncnc(Sc4nnnn4C)c23)cc1	7	2	-7	101*	-3	-3
C(=N\Nc1nc(-c2ccccc2)cs1)/c1ccncc1	-67	7	nt	-44	-115	65
COCCNc1nc2sc3c(c2c(=O)n1Cc1ccco1)CCCCC3	-47	20	75*	-169	-143	39
CNC[C@H]1Oc2ccc(NS(=O)(=O)c3ccc(C)cc3)cc2C(=O)N([C@@H](C)CO)C[C@@H]1C	nt	nt	4	-6	-7	nt
Cc1ccc(/C=C2\CCC(C3CCCC3)C2=O)cc1 (stereo unspecified)	-16	13	nt	-85	-54	16
COc1ccccc1-c1cc(C(F)(F)F)nc(S(C)(=O)=O)n1	92*	nt	20	nt	nt	-90
CC1=NN(c2cccc(F)c2)C(=O)/C1=C/c1ccc(N(C)C)cc1	13	0	6	14	8	nt
CC(=O)NC(CCc1ccc(Cl)c(Cl)c1)c1cccc(O)c(=O)c1 (stereo unspecified)	nt	-6	nt	91*	-3	nt
CCOc1ccc(NC(=O)CCc2c(C)nn(-c3ccc(N4CCCCC4)nn3)c2C)cc1	-74	9	52*	-159	-92	79
C/C=C/c1ccc2c(c1)O[C@H](CN(C)C(=O)CN(C)C)[C@@H](C)CN([C@H](C)CO)S2(=O)=O	nt	nt	-4	nt	-18	nt
COc1ccccc1N1CCN(/N=C\c2ccccc2)CC1	-63	3	36	-66	-126	nt
CCCOc1ncnc2c1[nH]c1ccc(OC)cc12	-50	52*	nt	-111	-73	nt
Cc1csc(SCC(=O)Nc2ccc3c(c2)OCCO3)n1	-42	22	nt	-55	-53	44
C[C@]12CCCC(=O)N1CCc1c2[nH]c2ccccc12	nt	nt	nt	-10	5	nt
Cc1cc(O)c(NC(=O)c2ccco2)cc1C	-19	22	47*	-81	nt	26
COc1ccc(NC(=O)/C=C/c2cc(Br)ccc2OC)cc1	23	nt	2	nt	nt	-19
COC(=O)c1c(NC(=O)c2ccco2)sc(C(=O)Nc2ccc(F)cc2)c1C	-106	25	nt	nt	-70	109*
O=C1c2ccccc2C(=O)N1CCN1CCCCC1	-1	nt	nt	nt	nt	2
O=C(Nc1cnc2ccccn2c1=O)c1ccc(Cl)cc1	-83	nt	43*	nt	nt	86*
COc1cccc(NC(=O)N[C@@H]2C=C[C@@H](CC(=O)Nc3ccc(-c4ccccc4)cc3)O[C@H]2CO)c1	nt	nt	7	nt	nt	nt
C[C@H](CO)N1C[C@H](C)[C@H](CN(C)S(=O)(=O)c2ccc(Cl)cc2)OCc2ccccc2-c2c(n(C)c3ccccc23)C1=O	nt	-7	2	88*!	9	nt
Cc1nc2cc(-c3ccccc3)sc2c(=O)n1N	90*	1	nt	76*	76*	-91
Cc1ccc(-n2nc3c(N4CCC(C(=O)NCCc5ccccc5C)CC4)nnc(C)c3c2C)cc1	94*	1	5	nt	nt	-93
O=C(CN1C(=O)c2ccccc2S1(=O)=O)c1ccc(F)c(F)c1	12	10	nt	64*	35	-11
